Reference: PubChem BioAssay AID1159580 (chemical genetic matrix, 2015)
Several values for one entry are separate records, joined by “and”; a condition that tells them apart may be missing. Equal values may be shown once. About 2,000 (36%) of roughly 5,500 compounds were called active. About 18% were inconclusive and are not listed. Rule as the data show it: active = normalized growth mostly below about 0.91 (no sharp cut-off); inconclusive = no clear call, values can overlap the other calls; inactive = mostly above about 0.92. The list shows a part of the results.

Assay: chemical genetic growth profiling, strain panel (AID 1159580);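 also: tested at 20 µM; growth read once vehicle control cultures reached saturation at 30 °C; 1 = growth at the plate median or of vehicle wells; lower values mean less growth of the strain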
Conditions: S. cerevisiae deletion strains, growth OD

Measured: normalized growth

C[C@@H]1O[C@@H](O[C@H]2C[C@@H](O)[C@]3(CO)C4C(CC[C@]3(O)C2)[C@@]2(O)CC[C@H](C3=CC(=O)OC3)[C@@]2(C)C[C@H]4O)[C@H](O)[C@H](O)[C@H]1O (some centres not stated)
inactive: locus YAL021C, strain ccr4, stronger effect = lower value 1.01 | locus YAL026C, strain drs2, stronger effect = lower value 1.02 | locus YAL030W, strain snc1, stronger effect = lower value 1.03 | locus YBL061C, strain skt5, stronger effect = lower value 1.02 | locus YBR009C, strain hhf1, stronger effect = lower value 1.04 | locus YBR021W, strain FUR4, stronger effect = lower value 1.05 | locus YBR023C, strain chs3, stronger effect = lower value 1.03 | locus YBR171W, strain sec66, stronger effect = lower value 1.04 | locus YBR229C, strain ROT2, stronger effect = lower value 1.02 | locus YBR231C, strain swc5, stronger effect = lower value 1.01 | locus YBR279W, strain paf1, stronger effect = lower value 1.02 | locus YCL011C, strain gbp2, stronger effect = lower value 1.02 | locus YCL016C, strain dcc1, stronger effect = lower value 1.04 | locus YCL029C, strain bik1, stronger effect = lower value 0.99 | locus YCL061C, strain MRC1, stronger effect = lower value 1.01 | locus YCL069W, strain vba3, stronger effect = lower value 1.03 | locus YCR088W, strain abp1, stronger effect = lower value 1.02 | locus YDL005C, strain med2, stronger effect = lower value 1.02 | locus YDL035C, strain GPR1, stronger effect = lower value 1.05 | locus YDL040C, strain nat1, stronger effect = lower value 1.02 | locus YDL074C, strain BRE1, stronger effect = lower value 1.04 | locus YDL101C, strain DUN1, stronger effect = lower value 1.02 | locus YDL185W, strain tfp1, stronger effect = lower value 1 | locus YDL192W, strain arf1, stronger effect = lower value 0.994 | locus YDR001C, strain nth1, stronger effect = lower value 1.02 | locus YDR069C, strain doa4, stronger effect = lower value 0.997 | locus YDR101C, strain arx1, stronger effect = lower value 0.994 | locus YDR137W, strain rgp1, stronger effect = lower value 1.02 | locus YDR159W, strain sac3, stronger effect = lower value 1 | locus YDR162C, strain NBP2, stronger effect = lower value 1.03 | locus YDR195W, strain ref2 1.01 | locus YDR297W, strain sur2, stronger effect = lower value 1.02 | locus YDR318W, strain mcm21, stronger effect = lower value 0.998 | locus YDR334W, strain swr1, stronger effect = lower value 1.03 | locus YDR335W, strain msn5, stronger effect = lower value 1.03 | locus YDR388W, stronger effect = lower value 0.992 | locus YDR392W, strain spt3, stronger effect = lower value 0.981 | locus YDR502C, strain sam2, stronger effect = lower value 0.989 | locus YEL003W, strain gim4, stronger effect = lower value 1.03 | locus YEL037C, strain rad23, stronger effect = lower value 1.03 | locus YEL061C, strain CIN8 (second series), stronger effect = lower value 1.03 | locus YEL061C, strain CIN8, stronger effect = lower value 1.02 | locus YER015W, strain faa2, stronger effect = lower value 1.02 | locus YER016W, strain bim1, stronger effect = lower value 1.01 | locus YER110C, stronger effect = lower value 0.985 | locus YER111C, strain swi4, stronger effect = lower value 1.02 | locus YER155C, strain BEM2 (second series), stronger effect = lower value 1.01 | locus YER155C, strain BEM2, stronger effect = lower value 1.01 | locus YER167W, strain BCK2, stronger effect = lower value 1.03 | locus YFR010W, strain ubp6, stronger effect = lower value 1.03 | locus YGL078C, strain dbp3, stronger effect = lower value 0.992 | locus YGL086W, strain mad1, stronger effect = lower value 0.996 | locus YGL167C, strain pmr1, stronger effect = lower value 1.03 | locus YGL173C, strain kem1, stronger effect = lower value 1.02 | locus YGL227W, strain vid30, stronger effect = lower value 1.03 | locus YGL240W, strain doc1, stronger effect = lower value 0.997 | locus YGL248W, strain PDE1, stronger effect = lower value 1.02 | locus YGL253W, strain hxk2, stronger effect = lower value 1.01 | locus YGR135W, strain pre9, stronger effect = lower value 1.01 | locus YGR252W, strain gcn5, stronger effect = lower value 0.98 | locus YHR013C, strain ard1, stronger effect = lower value 1.04 | locus YHR027C, strain rpn1, stronger effect = lower value 1.02 | locus YHR030C, strain SLT2, stronger effect = lower value 1.02 | locus YHR079C, strain IRE1 (second series), stronger effect = lower value 0.987 | locus YHR079C, strain IRE1, stronger effect = lower value 1.02 | locus YHR094C, strain hxt1, stronger effect = lower value 0.983 | locus YHR129C, strain ARP1, stronger effect = lower value 1.02 | locus YHR142W, strain chs7, stronger effect = lower value 1.04 | locus YHR200W, strain rpn10, stronger effect = lower value 0.999 | locus YIL066C, strain RNR3, stronger effect = lower value 1.05 | locus YIL073C, strain SPO22, stronger effect = lower value 0.981 | locus YIL125W, strain kgd1, stronger effect = lower value 0.994 | locus YIR030C, strain dcg1, stronger effect = lower value 0.991 | locus YJL092W, strain hpr5, stronger effect = lower value 1.02 | locus YJL095W, strain BCK1 (second series), stronger effect = lower value 1.05 | locus YJL095W, strain BCK1, stronger effect = lower value 1.03 and 1.01 | locus YJL115W, strain asf1, stronger effect = lower value 1.03 | locus YJL129C, strain trk1, stronger effect = lower value 1.04 | locus YJL134W, strain LCB3, stronger effect = lower value 1.01 | locus YJL154C, strain vps35, stronger effect = lower value 1.02 | locus YJL164C, strain tpk1, stronger effect = lower value 1.02 | locus YJL166W, strain qcr8, stronger effect = lower value 1.01 | locus YJL168C, strain set2, stronger effect = lower value 0.987 | locus YJL187C, strain SWE1 (second series), stronger effect = lower value 1.03 | locus YJL187C, strain SWE1, stronger effect = lower value 1.02 | locus YJR043C, strain POL32, stronger effect = lower value 1.05 | locus YJR066W, strain TOR1, stronger effect = lower value 0.989
